The source of these data is PubChem BioAssay (NCATS).

Each structure is given as a SMILES string. Results filed as inconclusive are left out. Where a call stands in place of a potency, no number is given. The source made the active and inactive calls. Calls come from the whole dose curve; as a rule, active = well fitted cell-killing curve with a large enough effect; inconclusive = small, poorly fitted or top-dose-only effect, or effect the other way; inactive = no such curve, though single readings can be large or run the other way.
Note: nearly all actives have a fitted effect of over 30% in size.
Potency is the fitted concentration of half-maximal effect.

The first assay is described as follows: Quantitative High-Throughput drug screen in 47 multiple myeloma cell lines against the NCATS MIPE library collection: PCM6_Riken cell viability assay (AID 1919870). As to conditions: CellTiter-Glo ATP, 48 h; series mostly up to 45.8 µM. The procedure, abridged:
(§1)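 Readout: median RLU from CellTiter-Glo after 5 min at room temperature. Preceding step was 48 h drug treatment of 500 cells/well at 37 °C, 5% CO2, with DMSO-only and media-only control wells.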
On to `CCCCCCCCCCCCCCCCCCCCCCO`, for which the Potency entry was “inactive”.
The same measure, in the same setting: the same measure for `C[C@@H](c1ncncc1F)[C@](O)(Cn1cncn1)c1ccc(F)cc1F`: 1.66 µM (active).
On the same count and under the same terms, the same measure for `CN(C)[C@@H](CCOc1cccc2ccccc12)c1ccccc1`: 18.7 µM (active); for `O=c1c(O)c(-c2ccc(O)cc2O)oc2cc(O)cc(O)c12`: “inactive”.
As to `CN(C)CCc1c[nH]c2ccc(Cn3cncn3)cc12`, the Potency entry was “inactive”.
As for `CN1C(C(=O)Nc2ccccn2)=C(O)c2sccc2S1(=O)=O`, the Potency result is “inactive”.

A further assay in a line: Quantitative High-Throughput drug screen in 47 multiple myeloma cell lines against the NCATS MIPE library collection: RPMI8226_ATCC cell viability assay (AID 1919871). As to conditions: RPMI8226 myeloma viability, CellTiter-Glo ATP luminescence, 48 h; series mostly up to 45.8 µM. The method in brief:
as §1
With `CN(C)C(=O)COC(=O)Cc1ccc(OC(=O)c2ccc(N=C(N)N)cc2)cc1`, the Potency result was “inactive”.
The same measure, in the same setting: the same measure for `CCN(CCO)CCCC(C)Nc1ccnc2cc(Cl)ccc12` (stereo not given): “inactive”; for `CN(c1nccc(=O)[nH]1)C1CCN(c2nc3ccccc3n2Cc2ccc(F)cc2)CC1`: “inactive”; for `C[C@]12CCC(=O)C=C1CC[C@@H]1[C@H]2[C@@H](O)C[C@@]2(C)[C@H]1CC[C@]2(O)C(=O)CO`: 0.418 µM (active).
Turning to `CC1=C(C(=O)O)N2C(=O)[C@@H](NC(=O)[C@H](N)C3=CCC=CC3)[C@H]2SC1`, the Potency result is “inactive”.
The same measure, in the same setting: the same measure for `CCOC(=O)C1=C(O)C(=O)N(Cc2ccccc2)C1`: 13.2 µM (active).
Still for that read-out and setting: the same measure for `CCC1=C(C)CN(C(=O)NCCc2ccc(S(=O)(=O)NC(=O)NC3CCC(C)CC3)cc2)C1=O` (stereo not given): “inactive”; for `COc1cc(C(C)=O)ccc1OCCCN1CCC(c2noc3cc(F)ccc23)CC1`: 13.2 µM (active).
Same read-out and setting: the same measure for `CC(C)[N+]1(C)[C@@H]2CC[C@H]1CC(OC(=O)C(CO)c1ccccc1)C2` (stereo not given in full): “inactive”; for `NC(=O)Cc1cccc(C(=O)c2ccccc2)c1N`: “inactive”.
As for `Cc1cc(=O)c2c(O)c3c(O)cc(=O)c4c3c3c(cc(O)c1c23)C(C)(C)C=4O`, the Potency is 1.48 µM (active).
In the case of `CC(=O)O[C@H]1C(=O)[C@@]2(C)C([C@H](OC(=O)c3ccccc3)[C@]3(O)C[C@H](OC(=O)[C@H](O)[C@@H](NC(=O)c4ccccc4)c4ccccc4)C(C)=C1C3(C)C)[C@]1(OC(C)=O)CO[C@@H]1C[C@@H]2O` (stereo not given in full), the Potency entry was “inactive”.
Still for that read-out and setting: for `CCCCN(CCCC)CCC(O)c1cc2c(Cl)cc(Cl)cc2c2cc(C(F)(F)F)ccc12` (stereo not given) the value was “inactive”.
Same read-out and setting: the same measure for `CCCCCCCCCCCCCCCCCCCCCCO`: “inactive”; for `CN(C)[C@@H](CCOc1cccc2ccccc12)c1ccccc1`: 16.6 µM (active).
The same measure, in the same setting: the same measure for `O=c1c(O)c(-c2ccc(O)cc2O)oc2cc(O)cc(O)c12`: “inactive”; for `CN(C)CCc1c[nH]c2ccc(Cn3cncn3)cc12`: “inactive”; for `CN1C(C(=O)Nc2ccccn2)=C(O)c2sccc2S1(=O)=O`: “inactive”.

Another assay is described as follows: Quantitative High-Throughput drug screen in 47 multiple myeloma cell lines against the NCATS MIPE library collection: OPM2_DSMZ cell viability assay (AID 1919872). Conditions: OPM2 myeloma viability, CellTiter-Glo ATP luminescence, 48 h; series mostly up to 45.8 µM. The method in brief: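 Viability readout: CellTiter-Glo luminescence following 5 min room-temperature incubation with reagent. Prior exposure: 48 h, 37C, humidified 5% CO2, 500 cells per well.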
For `c1cnc2cc3c(cc2n1)C1CNCC3C1`, the Potency entry is “inactive”.
In the case of `CC1(C)C(=O)N(CCN2CCC(C(=O)c3ccc(F)cc3)CC2)c2ccccc21`, the Potency entry was “inactive”.
With `O=c1c(O)c(-c2cc(O)c(O)c(O)c2)oc2cc(O)cc(O)c12`, the Potency is 26.4 µM (active).
Same read-out and setting: the same measure for `O=C1NC(=O)C(c2ccccc2[N+](=O)[O-])=C1Nc1ccc(O)c(Cl)c1`: “inactive”; for `N=C(N)c1ccc2cc(OC(=O)c3ccc(N=C(N)N)cc3)ccc2c1`: 10.5 µM (active); for `CN(C)C(=O)COC(=O)Cc1ccc(OC(=O)c2ccc(N=C(N)N)cc2)cc1`: “inactive”.
As to `CCN(CCO)CCCC(C)Nc1ccnc2cc(Cl)ccc12` (stereo not given), the Potency entry is “inactive”.
For the molecule `COc1cc(OC)c(C(=O)CCCN2CCCC2)c(OC)c1`, the Potency result is “inactive”.
The same measure, in the same setting: the same measure for `CN(c1nccc(=O)[nH]1)C1CCN(c2nc3ccccc3n2Cc2ccc(F)cc2)CC1`: “inactive”; for `C[C@]12CCC(=O)C=C1CC[C@@H]1[C@H]2[C@@H](O)C[C@@]2(C)[C@H]1CC[C@]2(O)C(=O)CO`: “inactive”.
Turning to `CCCOc1ccc2nc(NC(=O)OC)[nH]c2c1`, the Potency is 0.0105 µM (active).
On the same count and under the same terms, the same measure for `CC1=C(C(=O)O)N2C(=O)[C@@H](NC(=O)[C@H](N)C3=CCC=CC3)[C@H]2SC1`: “inactive”; for `CC(C)Oc1ccc2c(=O)c(-c3ccccc3)coc2c1`: “inactive”; for `CC1(C)CCC(C)(C)c2cc(NC(=O)c3ccc(C(=O)O)cc3)ccc21`: “inactive”.
As for `CCOC(=O)C1=C(O)C(=O)N(Cc2ccccc2)C1`, the Potency entry is “inactive”.
The same measure, in the same setting: the same measure for `CCC1=C(C)CN(C(=O)NCCc2ccc(S(=O)(=O)NC(=O)NC3CCC(C)CC3)cc2)C1=O` (stereo not given): “inactive”.
On the same count and under the same terms, for `COc1cc(C(C)=O)ccc1OCCCN1CCC(c2noc3cc(F)ccc23)CC1` the value was “inactive”.
With `CC(C)[N+]1(C)[C@@H]2CC[C@H]1CC(OC(=O)C(CO)c1ccccc1)C2` (stereo not given in full), the Potency entry is “inactive”.
On to `CCCS(=O)c1ccc2nc(NC(=O)OC)[nH]c2c1` (stereo not given), for which the Potency was 23.5 µM (active).
Same read-out and setting: for `C[C@H](Cn1cnc2c(N)ncnc21)OCP(=O)(O)O` the value was “inactive”; for `Cc1cc(=O)c2c(O)c3c(O)cc(=O)c4c3c3c(cc(O)c1c23)C(C)(C)C=4O`, 13.2 µM (active); for `Oc1ccc(OCc2ccccc2)cc1`, “inactive”.
Turning to `O=C(NCCO[N+](=O)[O-])c1cccnc1`, the Potency result is “inactive”.
The same measure, in the same setting: the same measure for `CCCCN(CCCC)CCC(O)c1cc2c(Cl)cc(Cl)cc2c2cc(C(F)(F)F)ccc12` (stereo not given): “inactive”.
On to `CCCCCCCCCCCCCCCCCCCCCCO`, for which the Potency result is “inactive”.
As for `C[C@@H](c1ncncc1F)[C@](O)(Cn1cncn1)c1ccc(F)cc1F`, the Potency entry is “inactive”.
In the case of `O=c1c(O)c(-c2ccc(O)cc2O)oc2cc(O)cc(O)c12`, the Potency entry was “inactive”.
The same measure, in the same setting: the same measure for `CN(C)CCc1c[nH]c2ccc(Cn3cncn3)cc12`: “inactive”; for `CC(=O)N1CCN(c2ccc(OC[C@H]3CO[C@](Cn4ccnc4)(c4ccc(Cl)cc4Cl)O3)cc2)CC1`: 18.7 µM (active).
Same read-out and setting: the same measure for `CN1C(C(=O)Nc2ccccn2)=C(O)c2sccc2S1(=O)=O`: “inactive”; for `C=CCc1cc(OC)c(O)c(C(=O)NCCO)c1`: “inactive”.
